Consider eight compounds from PubChem BioAssay (Tox21).

Assay [1] concerns the target Thyrotropin receptor (Homo sapiens) (UniProt P16473). In words: qHTS assay to identify small molecule agonists of the thyroid stimulating hormone receptor (TSHR) signaling pathway (AID 1224843; calls by dose curve; note: nearly all actives have a fitted effect of over 45% in size). The method, boiled down:
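Using 15 concentrations per compound in triplicate, cAMP production was monitored in TSHR-HEK293 cells after 30 min compound incubation at RT; HTRF reagents followed, with fluorescence intensity recorded after 1 h.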

Assay [2] in a line: qHTS assay to identify small molecule agonists of the hypoxia (HIF-1) signaling pathway - cell viability counter screen (AID 1224844; calls by dose curve; note: nearly all actives have a fitted effect of over 50% in size). The method, boiled down:
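Same wells as the HIF-1 reporter screen; ME-180 cells carrying HRE-bla, 17 hr treatment at 37C; CellTiter-Glo luminescence read after 30 min at room temperature.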
A general note: Quantitative high-throughput screening tests each substance at several concentrations.

The nature of assay [3]: qHTS assay to identify small molecule agonists of the hypoxia (HIF-1) signaling pathway (AID 1224846; active = well fitted activation curve with a large enough effect in the signal ratio in the repeat runs, not every such curve was filed as active; the % refers to the signal ratio). The method, boiled down: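 In ME-180 cells bearing an HRE-bla construct, 17 h treatment with DMSO-dissolved compounds at 37C was followed by CCF4-AM loading to quantify reporter induction.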
Assay [4] is described as follows: qHTS assay to identify small molecule agonists of H2AX - cell viability counter screen (AID 1224847; calls by dose curve; note: top concentration of the series differs between compounds; nearly all actives have a fitted effect of over 30% in size). The method, boiled down:
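Cells plated first: CHO-K1, 1000 per well in 10% FBS medium, incubated overnight at 37C. Then 15-point compound titration added (final DMSO 0.76%) for 3 hr. Finally CellTiter-Glo added and luminescence read.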

A short description of assay [5]: qHTS RealTime-Glo MT Cell Viability Assay in HepG2 cells - 24 hour (AID 1224867). Note: nearly all actives have a fitted effect of over 50% in size. The method, boiled down:
(§1)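 qHTS, HepG2, 600 cells/well, RealTime-Glo (NanoLuc + prosubstrate) added with cells; 5 h preincubation; DMSO compound addition; 37 C; luminescence at 0/8/16/24/32/40 h.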

Assay [6] in a line: qHTS RealTime-Glo MT Cell Viability Assay in HEK293 cells - 32 hour (AID 1224868). Note: top concentration of the series differs between compounds; nearly all actives have a fitted effect of over 50% in size. The method, boiled down:
(§2)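 Assay medium contained NanoLuc luciferase plus cell-permeant prosubstrate, added with HEK293 cells at 600 cells/well. After 5 h at 37 C/5% CO2 compounds were added; plates stayed at 37 C for 40 h with serial luminescence reads.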

Assay [7] can be described thus: A CellTox Green Cytotoxicity Assay to monitor cytotoxicity in HEK293 cells - 0 hour (AID 1224869). Note: nearly all actives have a fitted effect of over 50% in size. The method, boiled down:
(§3)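 Homogeneous no-lysis format: HEK293 cell suspension mixed with CellTox Green reagent, seeded, incubated 5 h at 37 C/5% CO2, then dosed by pintool with compound in DMSO.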

The nature of assay [8]: A CellTox Green Cytotoxicity Assay to monitor cytotoxicity in HEK293 cells - 40 hour (AID 1224871). Note: nearly all actives have a fitted effect of over 45% in size. The method, boiled down: as §3
Assay [9] is described as follows: qHTS RealTime-Glo MT Cell Viability Assay in HEK293 cells - 16 hour (AID 1224872). The method, boiled down:
as §2

Assay [10] can be described thus: qHTS RealTime-Glo MT Cell Viability Assay in HepG2 cells - 8 hour (AID 1224873). Note: nearly all actives have a fitted effect of over 55% in size. The method, boiled down:
(§4)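 HepG2 cells mixed with RealTime-Glo MT reagents (NanoLuc plus cell-permeant prosubstrate) were seeded at 600 cells/well, incubated 5 h at 37 C/5% CO2, then pinned with compounds in DMSO; nonlytic luminescence tracked viability during 40 h treatment.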

Assay [11] is described as follows: qHTS RealTime-Glo MT Cell Viability Assay in HEK293 cells - 40 hour (AID 1224874). Note: nearly all actives have a fitted effect of over 50% in size. The conditions noted are these: RealTime-Glo luminescence; max response: stronger effect = lower value. The method, boiled down:
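Measured as luminescence from the same continuously cultured HEK293 wells at successive time points (0, 8, 16, 24, 32, 40 h) after compound addition. Reagent present from seeding; dosing at 5 h; incubation 37 C.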

Assay [12] is described as follows: A CellTox Green Cytotoxicity Assay to monitor cytotoxicity in HEK293 cells - 24 hour (AID 1224875). Note: series mostly up to about 77 µM; nearly all actives have a fitted effect of over 45% in size. The method, boiled down: as §3
Assay [13] is described as follows: A CellTox Green Cytotoxicity Assay to monitor cytotoxicity in HepG2 cells - 16 hour (AID 1224876). Note: nearly all actives have a fitted effect of over 45% in size. The method, boiled down: (§5)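 Fluorescent DNA-binding dye, 600 HepG2 cells/well, 5 h preincubation then compound in DMSO; same plates read at 0–40 h, 37 C.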
A short description of assay [14]: qHTS RealTime-Glo MT Cell Viability Assay in HepG2 cells - 32 hour (AID 1224877). Note: nearly all actives have a fitted effect of over 55% in size. The method, boiled down:
as §1

Assay [15] in a line: A CellTox Green Cytotoxicity Assay to monitor cytotoxicity in HepG2 cells - 40 hour (AID 1224879). Note: nearly all actives have a fitted effect of over 40% in size. Note: potency is the fitted concentration of half-maximal effect. The method, boiled down:
as §5

Assay [16] in a line: qHTS assay to identify small molecule agonists of H2AX (AID 1224845; active = well fitted activation curve with a large enough effect in the signal ratio in the repeat runs, not every such curve was filed as active; the % refers to the signal ratio). The method, boiled down:
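Wild-type CHO-K1 cells plated overnight, then exposed 3 hr at 37C to compounds at 15 concentrations (0.76% DMSO). Lysed, then HTRF anti-pH2AX(S139)-cryptate/anti-H2AX-d2 detection after 24 hr at room temperature; emissions 665 and 620 nm.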

A short description of assay [17]: qHTS RealTime-Glo MT Cell Viability Assay in HepG2 cells - 40 hour (AID 1224870). Note: nearly all actives have a fitted effect of over 50% in size. The method, boiled down:
as §4

Assay [18] in a line: A CellTox Green Cytotoxicity Assay to monitor cytotoxicity in HepG2 cells - 24 hour (AID 1224878). Note: nearly all actives have a fitted effect of over 45% in size. Note: potency is the fitted concentration of half-maximal effect. The method, boiled down: as §5

Values without a mark were called inactive. Inconclusive results are not listed. Activity calls are given as the source filed them. Unless noted, calls come from the whole dose curve; as a rule, active = well fitted curve in the direction sought with a large enough effect in the repeat runs; inconclusive = weak or mixed curves; inactive = no such curve, though single readings can be large; an effect the other way counts as inactive or inconclusive.
% is set by controls: 0 for no effect and ±100 for the full control effect.

Sequence of Thyrotropin receptor (Homo sapiens) (P16473 whole entry, looked up): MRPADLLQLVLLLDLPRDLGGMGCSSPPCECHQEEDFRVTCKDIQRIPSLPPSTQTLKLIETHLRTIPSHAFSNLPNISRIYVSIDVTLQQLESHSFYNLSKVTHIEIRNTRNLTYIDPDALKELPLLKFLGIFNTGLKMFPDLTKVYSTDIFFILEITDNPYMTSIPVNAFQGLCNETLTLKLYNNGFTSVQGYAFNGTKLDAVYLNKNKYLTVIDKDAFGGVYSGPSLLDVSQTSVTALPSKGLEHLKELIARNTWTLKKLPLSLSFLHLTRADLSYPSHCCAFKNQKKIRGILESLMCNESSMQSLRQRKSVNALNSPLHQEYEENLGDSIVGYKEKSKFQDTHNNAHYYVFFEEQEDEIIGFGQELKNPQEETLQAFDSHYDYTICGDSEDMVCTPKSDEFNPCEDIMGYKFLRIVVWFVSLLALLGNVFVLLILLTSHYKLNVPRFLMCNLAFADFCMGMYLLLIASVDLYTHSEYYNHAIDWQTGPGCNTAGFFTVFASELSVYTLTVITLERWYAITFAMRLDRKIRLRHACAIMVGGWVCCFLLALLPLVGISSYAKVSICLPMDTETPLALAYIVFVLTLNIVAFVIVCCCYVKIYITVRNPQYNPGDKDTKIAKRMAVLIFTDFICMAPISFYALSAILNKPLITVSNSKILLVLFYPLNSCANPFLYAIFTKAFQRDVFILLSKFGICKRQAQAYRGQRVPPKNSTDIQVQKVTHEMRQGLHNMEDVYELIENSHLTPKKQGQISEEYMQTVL

With `CCCCCCCCCCCCCCCCC(=O)O`, the Potency result in [1], in assay [2], in assay [4], in assay [6], in assay [7] and in assay [8] was “inactive” throughout. For the same compound, the Potency entry in assay [9], in assay [12], in assay [13], in assay [14] and in assay [15] was “inactive” each time. Further, the outcome in [3], in [5] and in [10] was inactive. Further, in assay [11], the max response was 3.49%.

Consider `CCCC1CCCC(=O)O1` (centres undefined), for which the Potency entry in [1], in [16], in assay [4], in [6], in assay [17] and in assay [8] was “inactive” throughout. Besides, the Potency entry in assay [9], in assay [12], in assay [13], in [14], in assay [18] and in assay [15] was “inactive” throughout. In addition, the compound was called inactive in [3], in [5] and in [10]. The max response in assay [11] is 0.877%.

In the case of `O=C(O)c1cccc(C(=O)O)c1C(=O)O`, the Potency entry in [1], in assay [16], in [4], in assay [6], in assay [17] and in assay [8] was “inactive” each time. Besides, the Potency result in assay [9], in assay [12], in assay [13], in [14], in [18] and in assay [15] was “inactive” each time. Further, the result in assay [3] and in assay [10] was inactive. Besides, the max response in assay [11] was -17%.

With `O=C(O)c1ccccc1-n1cc(C(=O)O)c(=O)c2cc(Nc3c(F)cc(F)cc3Cl)c(Cl)cc21`, the Potency entry in [1], in assay [16], in [4], in assay [6], in [7] and in [17] was “inactive” in each case. Further, the Potency entry in assay [8], in assay [9], in assay [12], in [13], in [14] and in assay [18] was “inactive” in each case. Besides, the Potency result in assay [15] is “inactive”. For the same compound, the compound was classed as inactive in [3], in [5] and in assay [10]. In [11], the max response was 0.656%.

With `CCCOC(C)=O`, the Potency result in assay [1], in assay [16], in assay [6], in assay [7], in assay [9] and in assay [12] was “inactive” in each case. Further, the Potency result in [13], in assay [14], in assay [18] and in [15] was “inactive” throughout. The result in [3] and in assay [10] was inactive. The max response in assay [11] was -1.95%.

Regarding `CC1(C)[C@@H]2CC[C@]3(C2)[C@@H]1C(=O)CCC3(C)C`, the Potency entry in assay [1], in [2], in [4], in [6], in assay [7] and in [17] was “inactive” throughout. In addition, the Potency entry in [9], in assay [12], in assay [13], in assay [14] and in assay [15] was “inactive” throughout. Also, the call in assay [3], in assay [5] and in assay [10] was inactive. The max response in assay [11] was 3.71%.

Turning to `CCOc1ccc2c(c1)C(C)CC(C)(C)N2` (centres undefined), the Potency result in assay [1], in [2], in assay [6], in assay [7], in assay [9] and in [14] was “inactive” throughout. Also, the compound was classed as inactive in assay [3], in [5] and in assay [10]. Besides, the max response in assay [11] is -1.9%. For the same compound, the Potency in assay [18] was 49 µM (active); in assay [15] it was 43.6 µM (active).

For the compound `C/C=C1\[C@H]2C=C(C)C[C@]1(N)c1ccc(=O)[nH]c1C2`, the Potency result in assay [1], in assay [2], in assay [6], in assay [7], in assay [17] and in [8] was “inactive” in each case. Also, the Potency result in [9], in assay [12], in assay [13], in assay [14], in assay [18] and in assay [15] was “inactive” in each case. For the same compound, the compound was classed as inactive in assay [3], in assay [5] and in assay [10]. Moreover, the max response in assay [11] was -2.81%.
